Screens: PubChem BioAssay, Broad Institute
Most compounds without a hit are left out; they make up all but 1.4% or so of the library.
PGC1a acetyl inh: modulators of PGC1a acetylation; U2OS PGC1a acetylation, AlphaScreen anti-acetyl-lysine; with virally co-expressed GCN5 acetyltransferase; inhibition, % at 15.6 µM; 350,000 tested, 0.17% active; AID 651687;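 active = every replicate shows inhibition of at least 40%; inconclusive = mean inhibition at least 40% but some replicate below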
ERAP1 HTS inh: inhibitors of human ERAP1 aminopeptidase | Q9NZ08 | recombinant ERAP1, Leu-AMC fluorescence, 60 min | inhibition, % at 10.7 µM | 340,000 tested, 0.15% active;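 active = mean replicate inhibition of at least 30%, or all replicates individually reaching that 30% level; inactive = mean below 30% and not every replicate reaching it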
Target sequence (Q9NZ08 whole entry, looked up): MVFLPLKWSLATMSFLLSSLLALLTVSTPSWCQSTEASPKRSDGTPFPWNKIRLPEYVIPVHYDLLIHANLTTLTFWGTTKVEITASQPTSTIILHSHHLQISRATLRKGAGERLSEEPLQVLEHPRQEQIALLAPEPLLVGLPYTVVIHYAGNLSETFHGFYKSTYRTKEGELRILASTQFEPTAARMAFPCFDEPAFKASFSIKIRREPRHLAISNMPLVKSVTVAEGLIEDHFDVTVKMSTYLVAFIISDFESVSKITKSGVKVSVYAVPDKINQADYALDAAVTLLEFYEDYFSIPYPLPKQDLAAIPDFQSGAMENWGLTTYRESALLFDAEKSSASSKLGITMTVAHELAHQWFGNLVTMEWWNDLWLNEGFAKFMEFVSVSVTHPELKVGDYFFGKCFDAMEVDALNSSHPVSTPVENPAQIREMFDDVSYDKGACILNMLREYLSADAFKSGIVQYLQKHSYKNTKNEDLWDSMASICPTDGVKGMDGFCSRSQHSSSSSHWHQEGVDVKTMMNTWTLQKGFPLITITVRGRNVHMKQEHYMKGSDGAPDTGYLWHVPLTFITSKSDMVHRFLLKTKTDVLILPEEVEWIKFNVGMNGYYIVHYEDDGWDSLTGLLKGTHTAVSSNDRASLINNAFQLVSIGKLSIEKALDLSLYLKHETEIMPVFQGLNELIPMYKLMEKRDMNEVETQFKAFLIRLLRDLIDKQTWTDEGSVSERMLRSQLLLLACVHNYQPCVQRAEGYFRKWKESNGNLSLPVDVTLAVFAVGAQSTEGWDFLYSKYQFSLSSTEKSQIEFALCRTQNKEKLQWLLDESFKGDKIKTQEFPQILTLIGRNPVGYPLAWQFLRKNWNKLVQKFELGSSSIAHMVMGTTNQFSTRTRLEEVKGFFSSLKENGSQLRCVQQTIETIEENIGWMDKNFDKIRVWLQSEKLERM
AF4-AF9 inh: MLL-AF4/AF9 protein interaction inhibition; AlphaScreen, biotin-AF4 peptide binding to FLAG-AF9; inhibition, % at 10 µM; P42568; 350,000 tested, 0.47% active;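 active = every replicate reaching a set inhibition limit, whatever the replicate mean, cut at about 25% in these data; inconclusive = mean inhibition reaches that limit but some replicates miss it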
RAD52 anneal inh: RAD52 (human) annealing inhibition. P43351. recombinant RAD52 DNA annealing, FRET fluorescence. inhibition, % at 18.7 µM. 360,000 tested, 0.46% active;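 active = every replicate showing at least 50% inhibition; inconclusive = mean inhibition at least 50% but not in every replicate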
RAD54 branch: blocks human RAD54 Holliday junction branch migration | FAM/BHQ fluorescence | inhibition, % at 10.4 µM | 360,000 tested, 0.14% active | Q92698;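 active = mean normalized replicate activity at least 40 and at least half of replicates scoring 40 or more; inconclusive = only one of the two criteria met; inactive = mean below 40 and under half of replicates reaching 40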;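 also: inhibitors cause a drop in the FAM fluorescence signal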
INS-1E GSIS act: primary screen for activators of insulin secretion dependent on glucose, INS-1E cells, GLuc reporter luminescence. 370,000 tested, 0.61% active. AID 743287. INS-1E GLuc reporter insulin secretion, 2-3 h. activation, % at 16.6 µM;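 active = lowest replicate activation of at least 40%, so every replicate reaches that level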
DNA binding: DNA binding artifact in Rad54 counter-screen. shares compounds with RAD54 branch. Acridine orange-DNA displacement, fluorescence polarization, 20 min. AC50, µM (top dose mostly 35 µM). 460 tested, 8% active. AID 651673;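 active = signal drop giving an AC50 within twice the top valid tested concentration of each sample, actives reach about 35 µM in these data; inactive = activity opposite to expected, plus the rest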;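 also: polarization loss reports compound binding to salmon sperm DNA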
A number is an active result.

What do the screens show for `COc1ccc2cc3cc(C(=O)NCCCN4CCC(C)CC4)oc3nc2c1`?
PGC1a acetyl inh: inactive; RAD54 branch: 58; DNA binding: inactive

What do the screens show for `CCCN(CCC)CCCNC(=O)c1cc2cc3ccc(OC)cc3nc2o1`?
RAD54 branch: inconclusive; DNA binding: inactive

How did Cc1cc(C)n2nc(N)nc2n1 do in these assays?
PGC1a acetyl inh: inactive; ERAP1 HTS inh: inactive; AF4-AF9 inh: inactive; RAD52 anneal inh: inactive; RAD54 branch: inactive

How did OCCNc1nc(Nc2ccc(O)cc2)nc2ccccc12 do in these assays?
PGC1a acetyl inh: inactive; AF4-AF9 inh: inactive; RAD52 anneal inh: inactive; RAD54 branch: 52; DNA binding: inactive

What do the screens show for `O=C(O)CCCc1ccc2ccc3cccc4ccc1c2c34`?
PGC1a acetyl inh: inactive; ERAP1 HTS inh: inactive; AF4-AF9 inh: inactive; RAD52 anneal inh: inactive; RAD54 branch: inactive; INS-1E GSIS act: inactive

How did CN1CCN(c2nc(-c3ccncc3)nc3ccccc23)CC1 do in these assays?
PGC1a acetyl inh: inactive; RAD54 branch: 87; DNA binding: inactive

How did CC(=O)N1[C@H](CO)[C@@H](c2ccccc2)C12CN(C(=O)c1cnccn1)C2 do in these assays?
PGC1a acetyl inh: inactive; ERAP1 HTS inh: inactive; AF4-AF9 inh: inactive; RAD52 anneal inh: inactive; INS-1E GSIS act: inactive

What do the screens show for `CN1CCN(CCCNC(=O)c2cc3c(-c4ccc(Cl)cc4)nn(C)c3s2)CC1`?
PGC1a acetyl inh: inactive; ERAP1 HTS inh: inactive; AF4-AF9 inh: inactive; RAD52 anneal inh: inactive; RAD54 branch: 61; INS-1E GSIS act: inactive; DNA binding: inactive

Results for CN1CCN(c2ccc(CNC(=O)C3Cc4c(-c5ccc(Cl)cc5)ccnc4O3)cc2)CC1 (stereo not drawn) ?
ERAP1 HTS inh: inactive; AF4-AF9 inh: inactive; RAD52 anneal inh: inactive; RAD54 branch: inconclusive; DNA binding: inactive

Results for OCCN1CCN(c2nc(-c3ccccc3O)nc3ccccc23)CC1 ?
PGC1a acetyl inh: inactive; ERAP1 HTS inh: inactive; AF4-AF9 inh: inactive; RAD52 anneal inh: inactive; RAD54 branch: 73; INS-1E GSIS act: inactive; DNA binding: inactive

How did CC(C)C(=O)NC(c1cccc([N+](=O)[O-])c1)c1ccc2cccnc2c1O (stereo not drawn) do in these assays?
PGC1a acetyl inh: inactive; ERAP1 HTS inh: inactive; AF4-AF9 inh: inconclusive; RAD52 anneal inh: inactive; RAD54 branch: inactive; INS-1E GSIS act: inactive

Results for O=C(Cn1nc(CNc2ccc(Cl)cc2)[n+]2c1CCCCC2)c1ccc(Br)cc1 ?
PGC1a acetyl inh: inactive; RAD54 branch: inactive; INS-1E GSIS act: inactive

How did CCOC(=O)c1cc(-c2ccncc2)nc2c1c(C)nn2-c1ccccn1 do in these assays?
PGC1a acetyl inh: inactive; RAD54 branch: 65; INS-1E GSIS act: 66; DNA binding: inactive

Results for COC(=O)CSc1ccc2nnc(-c3ccc(F)cc3)n2n1 ?
PGC1a acetyl inh: inactive; ERAP1 HTS inh: inactive; AF4-AF9 inh: inactive; RAD52 anneal inh: inactive; RAD54 branch: inactive; INS-1E GSIS act: inactive

How did Cc1c(-c2cc(Br)ccc2O)nc2cc3c(cc2c1C)OCO3 do in these assays?
PGC1a acetyl inh: inactive; ERAP1 HTS inh: inactive; AF4-AF9 inh: inactive; RAD52 anneal inh: inactive; RAD54 branch: inconclusive; INS-1E GSIS act: inactive; DNA binding: inactive

How did CN(C)CCCn1c(SCC(=O)Nc2nc(-c3cccc(Br)c3)cs2)nc2ccccc2c1=O do in these assays?
PGC1a acetyl inh: inactive; AF4-AF9 inh: 35; RAD52 anneal inh: inactive; RAD54 branch: inconclusive; INS-1E GSIS act: inactive; DNA binding: inactive

Results for c1ccc(-c2nc(NCCCN3CCOCC3)c3ccccc3n2)cc1 ?
PGC1a acetyl inh: inactive; RAD54 branch: inconclusive; INS-1E GSIS act: inactive; DNA binding: inactive

Results for Cc1cccc(-c2nc(NCCCN3CCOCC3)c3ccccc3n2)c1 ?
PGC1a acetyl inh: inactive; RAD54 branch: inactive

How did Cc1cnc(C)c(N2CCN(Cc3nc(-c4ccc(C)o4)oc3C)CC2)n1 do in these assays?
ERAP1 HTS inh: inactive; AF4-AF9 inh: inactive; RAD52 anneal inh: inactive; INS-1E GSIS act: inactive

How did NC(=S)NN=C1CCC(C2CCCCC2)CC1 (stereo not drawn) do in these assays?
PGC1a acetyl inh: inactive; ERAP1 HTS inh: inactive; AF4-AF9 inh: inactive; RAD52 anneal inh: inactive; RAD54 branch: inactive; INS-1E GSIS act: inactive

How did CC1CCCCN1CCCNC(=O)C1CCN(c2nnc(-n3cccc3)s2)CC1 (stereo not drawn) do in these assays?
PGC1a acetyl inh: inactive; ERAP1 HTS inh: inactive; AF4-AF9 inh: inactive; RAD52 anneal inh: inactive; RAD54 branch: inactive; INS-1E GSIS act: inactive

Results for CN(C)C(=O)C[C@@H]1C[C@H]2c3cc(NS(=O)(=O)c4ccccc4)ccc3O[C@H]2[C@@H](CO)O1 ?
PGC1a acetyl inh: inactive; ERAP1 HTS inh: inactive; AF4-AF9 inh: inactive; RAD52 anneal inh: inactive; RAD54 branch: inactive; INS-1E GSIS act: inactive

What do the screens show for `CN1CCN(c2nc(-c3cccs3)nc3ccccc23)CC1`?
ERAP1 HTS inh: inactive; AF4-AF9 inh: inactive; RAD52 anneal inh: inactive; RAD54 branch: 71; INS-1E GSIS act: inactive; DNA binding: inactive

Results for COc1ccc(CN(C)C[C@H]2OCCCC[C@@H](C)Oc3ccc(NS(=O)(=O)c4ccc(F)cc4)cc3C(=O)N([C@@H](C)CO)C[C@@H]2C)cc1 ?
PGC1a acetyl inh: inactive; ERAP1 HTS inh: inactive; AF4-AF9 inh: inactive; RAD52 anneal inh: inactive; RAD54 branch: inactive; INS-1E GSIS act: inactive

How did Cc1noc(C)c1NC(=O)N(C)C[C@@H]1OCCCC[C@@H](C)Oc2ccc(NS(C)(=O)=O)cc2C(=O)N([C@@H](C)CO)C[C@H]1C do in these assays?
PGC1a acetyl inh: inactive; RAD54 branch: inactive; INS-1E GSIS act: inactive

How did O=C(O)CCNc1nc(-c2ccccc2)nc2ccccc12 do in these assays?
PGC1a acetyl inh: inactive; RAD54 branch: inactive

What do the screens show for `C=CC(=O)Nc1ccc(N(C)c2ccnc(Nc3ccc(N4CCN(C)CC4)cc3)n2)cc1`?
ERAP1 HTS inh: inactive; AF4-AF9 inh: 60; RAD52 anneal inh: 100; RAD54 branch: 75; INS-1E GSIS act: inactive; DNA binding: inactive

How did CC1=NN(C(C#N)c2ccccc2O)C(C)(C)C1 (stereo not drawn) do in these assays?
PGC1a acetyl inh: inactive; ERAP1 HTS inh: inactive; AF4-AF9 inh: inactive; RAD52 anneal inh: inactive; INS-1E GSIS act: inactive

What do the screens show for `CCN1CCN(CCCNC(=O)c2cc3cc4ccc(OC)cc4nc3o2)CC1`?
PGC1a acetyl inh: inactive; RAD54 branch: 56; DNA binding: inactive

How did COc1ccccc1Nc1c2ccccc2nc2ccccc12 do in these assays?
PGC1a acetyl inh: inactive; ERAP1 HTS inh: inactive; AF4-AF9 inh: inactive; RAD52 anneal inh: inactive; RAD54 branch: 59; INS-1E GSIS act: inactive; DNA binding: inactive

How did COc1ccc(S(=O)(=O)N(C)C[C@@H]2OCCCC[C@@H](C)Oc3ccc(NC(=O)CCC(F)(F)F)cc3C(=O)N([C@@H](C)CO)C[C@@H]2C)cc1 do in these assays?
PGC1a acetyl inh: inactive; ERAP1 HTS inh: inactive; AF4-AF9 inh: inactive; RAD52 anneal inh: inactive; RAD54 branch: inactive; INS-1E GSIS act: inactive

What do the screens show for `CN(C)CCCNc1nc(-c2ccc(Cl)cc2)nc2ccccc12`?
ERAP1 HTS inh: inactive; AF4-AF9 inh: inactive; RAD52 anneal inh: 50; RAD54 branch: 71; INS-1E GSIS act: inactive; DNA binding: inactive

What do the screens show for `CO[C@H]1CN(C)C(=O)c2cc(NC(=O)c3ccc(F)cc3)ccc2OC[C@H](C)NC[C@H]1C`?
PGC1a acetyl inh: inactive; RAD54 branch: inactive; INS-1E GSIS act: inactive

Results for COC(=O)c1c(NC(=O)c2ccco2)sc(C)c1C ?
PGC1a acetyl inh: inactive; RAD54 branch: inactive
